Compound activity (PubChem BioAssay)
An excerpt weighted towards active compounds, which were near 2.7% of everything screened.
MITF TRPM1 HTS = activators of MITF-driven TRPM1 promoter activity in SK-MEL-5 cells | actives 0.75% (n = 300,000) | AID 588334 | SK-MEL-5 TRPM1-promoter luciferase, 24 h; % of positive control, neutral wells = 0 | activation, % at 12.5 µM;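 active = mean activation of at least 80% with every replicate also reaching 80%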;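 note: 0% = neutral control wells and 100% = parthenolide positive control wells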
GSIS activator = GLuc luminescence reporter in INS-1E cells, primary screen for activators of glucose-dependent secretion of insulin; INS-1E GLuc reporter insulin secretion, 2-3 h; activation, % at 16.6 µM; actives 0.61% (n = 370,000); AID 743287;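 active = lowest replicate activation of at least 40%, so every replicate reaches that level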;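 note: 0% = median of neutral control wells and 100% = median of IBMX positive control wells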
Env fusion inh = blocks HIV Env-driven cell-cell fusion; HeLa-JRFL Env/CEM21 cell fusion, luciferase; inhibition, % at 12.3 µM; actives 1.1% (n = 360,000); AID 651610;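 active = mean replicate inhibition score of at least 50 and every replicate individually at or above 50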;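 note: 0% = plate neutral controls and 100% = maraviroc near 300 nM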
Wnt bcat act = activates Wnt/beta-catenin signaling in a reporter cell assay. actives 1.2% (n = 300,000). AID 743398. activator, plate reader. activation, % at 9.35 µM; in the data active = activation above about 30%, passing the limit was not always enough;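 note: 0% = neutral control wells and 100% = positive control wells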
F508del corr = CFTR F508del correction in bronchial cells | CFBE cells, YFP halide quenching; stimulated with forskolin plus potentiator P3; % fluorescence drop versus neutral controls | activity (quench increase), % at 7.58 µM | actives 0.36% (n = 350,000) | AID 720511;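 active = mean added fluorescence quench of at least 8% versus neutral control, with both replicates also reaching 8%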;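 note: cells transiently co-express mutant CFTR-F508del with the halide-sensitive YFP; corrector assay measuring rescue of mutant channel to the surface after 24 h compound exposure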
* hit, by the source's call; · = no result shown; ! = a repeat was not active; [ ] = dose if it differs, or a comment.

SMILES	MITF TRPM1 HTS	GSIS activator	Env fusion inh	Wnt bcat act	F508del corr
CCCNC(=O)Nc1ccc2c(c1)C(=O)N(C)C[C@H](OC)[C@@H](C)CN(CC1CCCC1)[C@@H](C)CO2	·	-11.2	·	·	-2.5
C/C(=N\Nc1nc2ccccc2[nH]1)c1ccccn1	-54.6	1.8	64.6*	17.9	2.2
Cc1ccc(NC(=O)c2ccccc2NC(=O)Cc2ccccc2)cc1	12.0	-13.3	9.9	35.3*	·
CC(C)NC(=O)Nc1ccc2c(c1)C(=O)N([C@@H](C)CO)C[C@H](C)[C@@H](CN(C)C(=O)c1ccncc1)OCCCC[C@H](C)O2	·	20.9	27.4[16.7 µM]	·	-1.1
C(=N\Nc1nc2ccccc2[nH]1)/c1cccs1	58.2	·	-149.6	50.8*	·
COc1ccc(NC(=O)Nc2ccc3c(c2)C(=O)N([C@@H](C)CO)C[C@@H](C)[C@@H](CN(C)Cc2ccccc2)OCCCC[C@H](C)O3)cc1	·	-11.8	-26.5[16.7 µM]	·	0.6
O=C(N[C@@H]1CC[C@@H](CCNS(=O)(=O)c2ccc(F)cc2)O[C@H]1CO)C1CC1	·	0.9	-1.4[16.7 µM]	·	-1.6
COc1ccc(NC(=O)Nc2ccc3c(c2)[C@@H]2C[C@H](CC(=O)NCc4ccccc4F)O[C@@H](CO)[C@@H]2O3)cc1	·	-1.7	-2.3[16.7 µM]	·	3.3
O=C(Nc1nc2ccc(C(=O)N3CCCCC3)cc2s1)C1CCCCC1	0.3	-1.5	3.4	-1.0	6.1
O=C(N/N=C/c1cccc(F)c1)c1ccc(Cl)cc1	96.0*	4.6	-3.0	12.7	-4.3
CN1[C@@H]2Cn3c(ccc(/C=C/c4ccccc4)c3=O)[C@H]1[C@@H](C(=O)NC1CCC1)[C@@H]2CO	·	-13.2	·	·	1.4
O=C(C[C@@H]1CC[C@@H]2[C@H](COC[C@H](O)CN2Cc2ccc(Oc3ccccc3)cc2)O1)N1CCN(c2ccccc2)CC1	·	-4.7	17.8[16.7 µM]	·	8.9*
COc1cc(C(N)=O)ccc1OCc1ccccc1	24.0	·	-153.8	5.4	·
COc1ccc(-c2cc3nc4n(c(=O)c3s2)CCC4)cc1	-53.4	6.1	·	-6.1	-0.1
COc1ccc(C2(C(=O)Nc3nncs3)CCCC2)cc1	-1.8	-5.9	0.5	-2.2	·
CCc1ccc(N2CC(C(=O)Nc3ccccc3N3CCCC3)CC2=O)cc1 (stereo not drawn)	·	-1.4	26.4	-0.2	9.2*
C[C@@H]1CN([C@H](C)CO)C(=O)c2cc(NC(=O)Cc3cn(C)c4ccccc34)ccc2O[C@@H]1CN(C)Cc1ccc(Cl)c(Cl)c1	·	-11.7	·	·	8.1*
O=C(c1ccc(F)cc1)C1CCN(CCn2c(=O)[nH]c3ccccc3c2=O)CC1	1.8	·	60.6*!	-3.6	-19.8
Cc1ccc2nc(-c3ccc(NC(=O)CSCC(=O)O)cc3)sc2c1	103.0*	2.0	-54.3	71.8*	2.0
O=C1O[C@H](c2ccccc2)[C@H](c2ccccc2)N2[C@H]1[C@@H](C(=O)Nc1nc3ccccc3s1)[C@]1(C(=O)Nc3ccc(C#CCCO)cc31)[C@H]2c1ccc(OCCO)cc1	·	·	-10.0[16.7 µM]	·	-1.7
CO[C@H]1CC[C@H]2CCN(C)C(=O)[C@H](C)[C@H](OC)CN(C)C(=O)c3cccc(C#N)c3OC[C@@H]1O2	·	13.3	-5.7[16.7 µM]	·	3.6
COc1ccccc1C#Cc1ccc2c(c1)O[C@@H](CN(C)Cc1cccnc1)[C@H](C)CN([C@@H](C)CO)S2(=O)=O	·	4.2	·	·	9.5*
Cc1nc2c(-c3ccc(Cl)cc3)c(C)[nH]n2c(=O)c1Cc1ccccc1	-40.2	2.3	57.1*	-14.0	-3.4
Cc1ccc(N(C(=O)c2ccc(S(=O)(=O)N3CCOCC3)cc2)C2C=CS(=O)(=O)C2)cc1 (stereo not drawn)	-0.3	0.5	·	-0.7	2.4
O=C(C(Cc1ccccc1)NS(=O)(=O)c1cccc2cccnc12)N1CCc2ccccc21 (stereo not drawn)	-2.8	1.9	55.1*	-4.4	2.3
C[C@H](CO)N1C[C@H](C)[C@H](CN(C)C)Oc2cc(C3=CCCCC3)ccc2S1(=O)=O	·	-2.5	-34.1[16.7 µM]	·	-0.9
Cc1ccccc1-c1ccc([C@@H]2[C@H](CO)N3CCCCN(C(=O)CN4CCOCC4)C[C@@H]23)cc1	·	-8.1	·	·	-0.9
CN(C)C(=O)[C@@H]1[C@@H](CO)[C@@H]2Cn3c(ccc(C4=CCCCC4)c3=O)[C@@H]2N1Cc1ccccn1	·	9.0	10.7[16.7 µM]	·	·
COc1ccc(NC(=O)Nc2ccc3c(c2)C(=O)N([C@@H](C)CO)C[C@@H](C)[C@@H](CN(C)C(=O)Nc2ccc4c(c2)OCO4)O3)cc1	·	-2.7	5.1[16.7 µM]	·	0.0
CCOc1ccc(N/C(C)=C\C(=O)c2ccc3c(c2)OCCO3)cc1	45.5	-5.6	-46.1	35.9*	0.9
